The full list was thinned out, with the strongest signals kept by preference.
Key:
Test in all cases: glycan array binding signal (z-score within array); higher = stronger binding
Conditions in all cases: glycan notation: IUPAC condensed, linker removed
[1] = molecular target: Gal(b1-4)GlcNAc(b1-3)Gal(b1-4)GlcNAc(b1-3)Gal(b1-4)GlcNAc(b1-2)Man(a1-3)[Gal(b1-4)GlcNAc(b1-3)Gal(b1-4)GlcNAc(b1-3)Gal(b1-4)GlcNAc(b1-2)Man(a1-6)]Man(b1-4)GlcNAc(b1-4)[Fuc(a1-6)]GlcNAc
How it was run: (§1)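 Arrays were curated from the Consortium for Functional Glycomics database, 3228 in total, and kept only where the protein sequence was available. Binding is expressed as a within-array Z-score. This score was averaged across arrays of the same protein sequence at different concentrations or buffers and across linkers, and negative values can be read as non-binding.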

[2] = molecular target: Gal(b1-4)GlcNAc(b1-3)Gal(b1-4)GlcNAc(b1-3)Gal(b1-4)GlcNAc(b1-2)[Gal(b1-4)GlcNAc(b1-3)Gal(b1-4)GlcNAc(b1-3)Gal(b1-4)GlcNAc(b1-6)]Man(a1-6)[Gal(b1-4)GlcNAc(b1-3)Gal(b1-4)GlcNAc(b1-3)Gal(b1-4)GlcNAc(b1-2)Man(a1-3)]Man(b1-4)GlcNAc(b1-4)[Fuc(a1-6)]GlcNAc
How it was run: as §1

[3] = molecular target: Gal(b1-4)GlcNAc(b1-3)Gal(b1-4)GlcNAc(b1-3)Gal(b1-4)GlcNAc(b1-3)Gal(b1-4)GlcNAc(b1-2)Man(a1-3)[Gal(b1-4)GlcNAc(b1-3)Gal(b1-4)GlcNAc(b1-3)Gal(b1-4)GlcNAc(b1-3)Gal(b1-4)GlcNAc(b1-2)Man(a1-6)]Man(b1-4)GlcNAc(b1-4)GlcNAc
How it was run: as §1

[4] = molecular target: Gal(b1-4)GlcNAc(b1-3)Gal(b1-4)GlcNAc(b1-3)Gal(b1-4)GlcNAc(b1-3)Gal(b1-4)GlcNAc(b1-2)[Gal(b1-4)GlcNAc(b1-3)Gal(b1-4)GlcNAc(b1-3)Gal(b1-4)GlcNAc(b1-3)Gal(b1-4)GlcNAc(b1-6)]Man(a1-6)[Gal(b1-4)GlcNAc(b1-3)Gal(b1-4)GlcNAc(b1-3)Gal(b1-4)GlcNAc(b1-3)Gal(b1-4)GlcNAc(b1-2)Man(a1-3)]Man(b1-4)GlcNAc(b1-4)[Fuc(a1-6)]GlcNAc
How it was run: as §1

[5] = molecular target: Gal(b1-4)GlcNAc(b1-3)Gal(b1-4)GlcNAc(b1-3)Gal(b1-4)GlcNAc(b1-3)Gal(b1-4)GlcNAc(b1-3)Gal(b1-4)GlcNAc(b1-2)[Gal(b1-4)GlcNAc(b1-3)Gal(b1-4)GlcNAc(b1-3)Gal(b1-4)GlcNAc(b1-3)Gal(b1-4)GlcNAc(b1-3)Gal(b1-4)GlcNAc(b1-6)]Man(a1-6)[Gal(b1-4)GlcNAc(b1-3)Gal(b1-4)GlcNAc(b1-3)Gal(b1-4)GlcNAc(b1-3)Gal(b1-4)GlcNAc(b1-3)Gal(b1-4)GlcNAc(b1-2)Man(a1-3)]Man(b1-4)GlcNAc(b1-4)[Fuc(a1-6)]GlcNAc
How it was run: as §1

[6] = molecular target: Gal(b1-4)GlcNAc(b1-6)[Gal(b1-4)GlcNAc(b1-3)]GalNAc
How it was run: as §1

[7] = molecular target: Gal3S(b1-3)GlcNAc
How it was run: as §1

[8] = molecular target: Gal3S(b1-4)Glc6S
How it was run: as §1

[9] = molecular target: Gal3S(b1-4)[Fuc(a1-3)]GlcNAc6S
How it was run: as §1

[10] = molecular target: GalNAc(b1-4)GlcNAc6S
How it was run: as §1

[11] = molecular target: GlcNAc(a1-4)Gal(b1-4)GlcNAc(b1-3)Gal(b1-4)GlcNAc(b1-3)Gal(b1-4)GlcNAc
How it was run: as §1

[12] = molecular target: GlcNAc(a1-4)Gal(b1-4)GlcNAc(b1-3)Gal(b1-4)[Fuc(a1-3)]GlcNAc(b1-3)Gal(b1-4)[Fuc(a1-3)]GlcNAc
How it was run: as §1

[13] = molecular target: GlcNAc(b1-3)Fuc
How it was run: as §1

[14] = molecular target: GlcNAc(b1-3)Gal(b1-4)GlcNAc(b1-3)Gal(b1-4)GlcNAc(b1-2)Man(a1-3)[GlcNAc(b1-3)Gal(b1-4)GlcNAc(b1-3)Gal(b1-4)GlcNAc(b1-2)Man(a1-6)]Man(b1-4)GlcNAc(b1-4)[Fuc(a1-6)]GlcNAc
How it was run: as §1

[15] = molecular target: GlcNAc(b1-3)GalNAc
How it was run: as §1

[16] = molecular target: GlcNAc(b1-3)[GlcNAc(b1-6)]GalNAc
How it was run: as §1

[17] = molecular target: Man(a1-6)Man
How it was run: as §1

[18] = molecular target: Neu5Ac(a2-3)Gal(b1-3)[Neu5Ac(a2-3)Gal(b1-4)]GlcNAc
How it was run: as §1

[19] = molecular target: Neu5Ac(a2-3)Gal(b1-4)GlcNAc
How it was run: as §1

[20] = molecular target: Neu5Ac(a2-3)Gal(b1-4)GlcNAc(b1-3)Gal(b1-4)GlcNAc(b1-2)Man(a1-3)[Neu5Ac(a2-3)Gal(b1-4)GlcNAc(b1-3)Gal(b1-4)GlcNAc(b1-2)Man(a1-6)]Man(b1-4)GlcNAc(b1-4)GlcNAc
How it was run: as §1

[21] = molecular target: Neu5Ac(a2-3)Gal(b1-4)[Fuc(a1-3)]GlcNAc(b1-3)Gal(b1-4)[Fuc(a1-3)]GlcNAc(b1-3)Gal(b1-4)[Fuc(a1-3)]GlcNAc
How it was run: as §1

[22] = molecular target: Neu5Ac(a2-3)Gal6S(b1-4)GlcNAc
How it was run: as §1

[23] = molecular target: Neu5Ac(a2-3)[Neu5Ac(a2-6)]GalNAc
How it was run: as §1

[24] = molecular target: Neu5Ac(a2-6)Gal(b1-4)GlcNAc(b1-2)Man(a1-3)[Neu5Ac(a2-3)Gal(b1-4)GlcNAc(b1-2)Man(a1-6)]Man(b1-4)GlcNAc(b1-4)GlcNAc
How it was run: as §1

[25] = molecular target: Neu5Ac(a2-6)Gal(b1-4)GlcNAc(b1-3)Gal(b1-4)GlcNAc
How it was run: as §1

[26] = molecular target: Neu5Ac(a2-6)Gal(b1-4)GlcNAc(b1-3)Gal(b1-4)GlcNAc(b1-3)[Neu5Ac(a2-6)Gal(b1-4)GlcNAc(b1-3)Gal(b1-4)GlcNAc(b1-6)]GalNAc
How it was run: as §1

[27] = molecular target: Neu5Ac(a2-6)Gal(b1-4)GlcNAc(b1-6)[Gal(b1-3)GlcNAc(b1-3)]Gal(b1-4)Glc
How it was run: as §1

[28] = molecular target: Neu5Ac(a2-6)GlcNAc(b1-4)GlcNAc
How it was run: as §1

[29] = molecular target: Neu5Ac(a2-8)Neu5Ac
How it was run: as §1

[30] = molecular target: Neu5Ac(a2-8)Neu5Ac(a2-8)Neu5Ac(a2-3)Gal(b1-4)Glc
How it was run: as §1

[31] = molecular target: Neu5Ac(a2-8)Neu5Ac(a2-8)Neu5Ac(a2-3)[GalNAc(b1-4)]Gal(b1-4)Glc
How it was run: as §1

B1: Gal 1 (Mus musculus), P16045 (protein)
chain: MACGLVASNLNLKPGECLKVRGEVASDAKSFVLNLGKDSNNLCLHFNPRFNAHGDANTIVCNTKEDGTWGTEHREPAFPFQPGSITEVCITFDQADLTIKLPDGHEFKFPNRLNMEAINYMAADGDFKIKCVAFE
glycan array binding signal (z-score) [1]: 2.53
glycan array binding signal (z-score) [2]: 3.89
glycan array binding signal (z-score) [3]: 2.54
glycan array binding signal (z-score) [4]: 3.42
glycan array binding signal (z-score) [5]: 3.46
glycan array binding signal (z-score) [6]: -0.011
glycan array binding signal (z-score) [7]: 2.76
glycan array binding signal (z-score) [8]: 0.672
glycan array binding signal (z-score) [9]: 2.69
glycan array binding signal (z-score) [10]: -0.452
glycan array binding signal (z-score) [11]: -0.404
glycan array binding signal (z-score) [12]: -0.015
glycan array binding signal (z-score) [13]: -0.43
glycan array binding signal (z-score) [14]: -0.19
glycan array binding signal (z-score) [15]: -0.094
glycan array binding signal (z-score) [16]: -0.292
glycan array binding signal (z-score) [17]: 0.23
glycan array binding signal (z-score) [18]: 0.068
glycan array binding signal (z-score) [19]: -0.256
glycan array binding signal (z-score) [20]: 1.31
glycan array binding signal (z-score) [21]: -0.083
glycan array binding signal (z-score) [22]: -0.411
glycan array binding signal (z-score) [23]: -0.3
glycan array binding signal (z-score) [24]: -0.219
glycan array binding signal (z-score) [25]: -0.348
glycan array binding signal (z-score) [26]: 1.13
glycan array binding signal (z-score) [27]: 0.027
glycan array binding signal (z-score) [28]: -0.34
glycan array binding signal (z-score) [29]: -0.093
glycan array binding signal (z-score) [30]: -0.347
glycan array binding signal (z-score) [31]: -0.144
